The list is not random: actives were taken first. Their share in the collection is about 15%.
Pf growth 48h: Primary qHTS for delayed death inhibitors of the malarial parasite plastid, 48 hour incubation. P. falciparum luciferase growth in erythrocytes, 48 h. Potency, µM (series often up to 28.7 µM), usual class: inhibitors. AID 504832, 2011. 310,000 compounds, 5.9% hits
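Firefly luciferase activity from engineered P. falciparum reports growth; inhibitors lower the luminescent signal. Cultures contained 2% hematocrit erythrocytes at 0.1% final parasitemia.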
Pf growth 96h: Primary qHTS for delayed death inhibitors of the malarial parasite plastid, 96 hour incubation; P. falciparum luciferase reporter growth, 96 h; Potency, µM (doses to about 28.7 µM), hits mostly inhibitors; 320,000 compounds, 6.9% hits; AID 504834, 2011
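Plates of compound plus infected erythrocytes (2% hematocrit, 0.05% parasitemia final) incubate 96 hours, 37 C, 5% CO2. Detection reagent added; reduced luminescence from the parasites' luciferase reporter flags inhibition.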
SARS PLP yeast: qHTS of Yeast-based Assay for SARS-CoV PLP. S. cerevisiae expressing SARS-CoV PLpro, growth rescue. Potency, µM (titrated, usually from 32.9 µM), hits mostly activators. 330,000 compounds, 0.19% hits. AID 485353, 2010; calls by dose curve; also: nearly all actives have a fitted effect of over 55% in size
HCV inhibitor: qHTS Assay for Inhibitors of Hepatitis C Virus (HCV); Huh7.5.1 HCVcc-Cre infection, luciferase reporter, 44 h; Potency, µM (titrated, usually from 41.8 µM), usual class: inhibitors; 340,000 compounds, 3.4% hits; AID 651820, 2012
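Luciferase read-out (15 sec integration) after a 15 min room-temperature substrate step quantifies HCVcc-Cre infection. Cells, 1,000 per well, had compound added 4 h post-plating, then virus at ~0.5 moi, and were cultured 44 h.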
HCMV antiviral: qHTS Assay for inhibitors of the human cytomegalovirus (HCMV) | AID 1259415, 2018 | activity change, negative = inhibition, % at 57.5 µM | HFF cells, HCMV-luciferase reporter, 72 h; hits give low values | 410,000 compounds, 4.5% hits; in the data active = activity change below about -60%; inconclusive = no clear call, values can overlap the other calls; inactive = above about -39%
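Luciferase read-out from HCMV-luciferase-infected HFFs (MOI 1 PFU/cell) 72 h post infection at 37C; compounds added after 16 h cell attachment; activity normalized between buffer-only basal and Salinomycin (10uM) inhibitor controls.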
Sm TGR block: qHTS Assay for the Inhibitors of Schistosoma Mansoni Peroxiredoxins; Schistosoma mansoni thioredoxin glutathione reductase (TGR), Q962Y6; purified TGR, DTNB reduction, TNB absorbance 405 nm; Potency, µM (top dose mostly 114 µM), actives largely listed as inhibitors; 360,000 compounds, 3% hits; also: nearly all actives have a fitted effect of over 60% in size
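TGR 20 nM + NADPH 100 uM (dispensed conc.), cpd preinc 15 min RT; start with NADPH (500 uM addition) then DTNB (15 mM addition). Kinetic TNB absorbance, 405 nm filter. Four-parameter Hill fit across titration.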
Each line names hits and unclear results; the compound was inactive in the other large screens. Unless noted, calls follow the shape of the dose curve; as a rule, active = well fitted curve in the direction sought with a large enough effect; inconclusive = small, poorly fitted or top-dose-only effect, or another doubt; inactive = no such curve, though single readings can be large; an effect the other way counts as inactive or inconclusive.

COc1ccc(C(=O)O)cc1S(=O)(=O)Nc1cccc(C(F)(F)F)c1	none
O=C(O)c1c2c(nc3ccc(S(=O)(=O)N4CCC(C(=O)N5CCCCC5)CC4)cc13)CCCC2	none (no result: Pf growth 48h)
Cc1[nH]c2ccc(F)cc2c1CCN(Cc1ccncc1)C(=S)Nc1ccccc1	Pf growth 48h inconclusive, Pf growth 96h inconclusive, HCV inhibitor inconclusive
C[C@H]1O[C@H](C2CCCC2)CC2=C1C(=O)OC(C)(C)O2	none (no result: Pf growth 48h, Pf growth 96h, SARS PLP yeast, HCV inhibitor, Sm TGR block)
CCOC(=O)CN1C(=O)/C(=C/c2ccccc2Br)Oc2ccccc21	Pf growth 96h 2.1µM
COCCNc1nc(SCC(=O)N2CCN(c3ccccc3OC)CC2)nc2ccccc12	Pf growth 48h inconclusive, HCV inhibitor 10µM
COc1ccc(CC2S/C(=C(\C#N)C(=O)NCc3ccco3)N(c3ccc(C)cc3)C2=O)cc1 (centres undefined)	Pf growth 48h inconclusive (no result: Pf growth 96h)
CC(=O)c1cccc(N(C(=O)CNC(=O)c2ccco2)C(C(=O)NCc2ccco2)c2ccccc2)c1 (centres undefined)	Pf growth 96h inconclusive, HCV inhibitor inconclusive
CCOC(=O)c1ccc(NC(=O)c2c(NCc3sccc3C)sc3c2CCCCC3)cc1	Sm TGR block 50µM (no result: Pf growth 48h, Pf growth 96h, SARS PLP yeast, HCV inhibitor)
CC(C)N1CCSC1=S	none (no result: Pf growth 48h, Pf growth 96h, SARS PLP yeast, Sm TGR block)
CCOc1cc(C(N)=O)cc(Br)c1OCc1ccccc1	none (no result: Sm TGR block)
COc1cccc(CNC(=O)CCC2CCCN(C(=O)c3ccoc3)C2)c1 (centres undefined)	HCMV antiviral inconclusive
CCOc1ccc(C(=O)NCc2ccncc2)cc1	Pf growth 96h 4.1µM
CC(C)c1onc(C(=O)N2CCN(c3ccccc3)CC2)c1[N+](=O)[O-]	Pf growth 48h 5.2µM, Pf growth 96h inconclusive
Cc1onc(-c2ccccc2Cl)c1C(=O)Oc1cc(N)n(S(=O)(=O)c2ccc(F)cc2)n1	Pf growth 96h inconclusive
Cc1ccc(Cl)cc1N1CCN(C(=O)c2noc(C(C)C)c2[N+](=O)[O-])CC1	Pf growth 48h inconclusive, Pf growth 96h inconclusive, HCV inhibitor 3.5µM, HCMV antiviral -92
Cc1ccc(NC(=O)c2cc(Cl)ccc2[N+](=O)[O-])cc1C	HCV inhibitor inconclusive, HCMV antiviral -73
CCNc1nc(NC(C)(C)C)nc(N(CC)n2cnnc2)n1	none (no result: Pf growth 96h)
CC1(Cc2ccc(C(F)(F)F)o2)C(=O)Nc2cc(-c3ccc(F)cc3F)ccc21 (centres undefined)	HCMV antiviral -100 (no result: Pf growth 48h, Pf growth 96h, SARS PLP yeast, HCV inhibitor, Sm TGR block)
CCOC(=O)c1ccc(NC(=O)c2ccc(NC(=O)c3ccccc3)cc2)cc1	none (no result: Pf growth 48h)
CCCCCCCCCCCCC/C=C/[C@@H](O)[C@@H](N)CO	none (no result: SARS PLP yeast)
COc1ccccc1OC(=O)Oc1ccccc1OC	none (no result: SARS PLP yeast, Sm TGR block)
CCC(CC)C(=O)N(CCc1ccc(OC)cc1)Cc1nc2ccccc2c(=O)[nH]1	Pf growth 96h 11.7µM, HCV inhibitor 22.4µM (no result: Pf growth 48h)
CC(C)N1CCN(C(=O)c2ccc(NC(=O)c3ccc(Br)o3)cc2)CC1	Sm TGR block 22µM
N#C/C(=N\Nc1ccc(S(=O)(=O)N2CCOCC2)cc1)C(N)=S	Pf growth 48h 14.7µM, Pf growth 96h inconclusive
CC1CC(C)CN(C(=O)c2ccc3c(c2)OCCO3)C1 (centres undefined)	Pf growth 48h 2.9µM, Pf growth 96h 4.7µM
COc1ccccc1-n1cnc2c(c1=O)c1nc3ccccc3nc1n2-c1ccc(C)c(C)c1	Pf growth 48h inconclusive, Pf growth 96h 10.4µM, HCV inhibitor 7.94µM, HCMV antiviral inconclusive
COC(=O)c1ccc(NC(=O)C(=O)N2CCN(C(=S)Nc3cccc(C)c3C)CC2)cc1	Pf growth 96h 0.47µM
CCCCNC(=O)C1(C)CCN1C(=O)c1oc2ccccc2c1C (centres undefined)	none (no result: Pf growth 48h, Pf growth 96h, SARS PLP yeast, HCV inhibitor, Sm TGR block)
CNC(=S)NN=C(C)CCCC(C)=NNC(=S)NC	HCV inhibitor inconclusive (no result: Pf growth 48h, Pf growth 96h, SARS PLP yeast, Sm TGR block)
O=C(N/C=C/c1ccco1)Nc1cccc(Cl)c1	Sm TGR block 45µM
O=C1CC(N2CCN(c3ccccc3Cl)CC2)C(=O)N1c1ccc(F)cc1 (centres undefined)	Sm TGR block inconclusive
Cc1sc2ncnc(N3CCC(C(=O)NNC(=O)COc4ccccc4F)CC3)c2c1C	Pf growth 48h inconclusive, Pf growth 96h inconclusive, HCV inhibitor inconclusive
CC(C)[C@H](NC(=O)c1c(F)cccc1F)C(=O)Nc1cccc(Br)c1	Sm TGR block inconclusive
